# Like-named read-outs stand apart in the source and are kept apart here.
# Experiments:
# [1] = test system: PRKD3; details: concentration: 1 μM, replicates: in singlicate; n = 1
# [2] = test system: PRKG1; details: n = 1
# [3] = test system: PRKG2; details: concentration: 1 μM, replicates: in singlicate; n = 1
# [4] = test system: T1, PRKR; details: concentration: 1 μM, replicates: in singlicate; n = 1
# T1 construct: gene EIF2AK2
# [5] = test system: PRKX; details: n = 1
# [6] = test system: PRP4; details: concentration: 1 μM, replicates: in singlicate; n = 1
# [7] = test system: T2, PYK2; details: concentration: 1 μM, replicates: in singlicate; n = 1
# T2 construct: gene PTK2B
# [8] = test system: QSK; details: concentration: 1 μM, replicates: in singlicate; n = 1
# [9] = test system: RAF1; details: concentration: 1 μM, replicates: in singlicate; n = 1
# [10] = test system: RET; details: concentration: 1 μM, replicates: in singlicate; n = 1
# [11] = concentration: 1 μM, replicates: in singlicate
# 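Note: KINOMEscan kinase panel screen.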
SMILES,%Inh [1],"%Inh [2, 11]",%Inh [3],%Inh [4],"%Inh [5, 11]",%Inh [6],%Inh [7],%Inh [8],%Inh [9],%Inh [10],%Inh ([2]; 1 µM),%Inh ([5]; 1 µM)
CC(C)(C)c1ccc2nccc(Nc3cccc(O)c3)c2c1 [GW856795],77%,1%,4%,0%,0%,27%,0%,0%,0%,94.7%,,
Cc1cccc(Nc2nc(N[C@H]3CCNC3)ncc2C(N)=O)c1.Cl [GSK2197149],75%,0%,0%,22%,38%,23%,49%,14%,0%,30%,,
NCCCC(NC(=O)c1cc(Br)c(-c2ccnc3[nH]ccc23)s1)c1ccccc1.O=C(O)C(F)(F)F.O=C(O)C(F)(F)F (stereo not drawn) [GSK1287544],53%,97.8%,98%,0%,92.5%,0%,0%,0%,0%,54%,,
COc1cc(Nc2nccc(N3CCC(NC(=O)Nc4cccc(C(C)=O)c4)C3)n2)cc(OC)c1OC (stereo not drawn) [GSK1379753],0%,0%,0%,0%,37%,14%,0%,0%,14%,0%,,
Cl.c1ccc(-c2ccc3c(Nc4ccc5[nH]ccc5c4)ccnc3c2)nc1 [GW440138],5%,0%,0%,0%,3%,77%,0%,0%,40%,96.9%,,
CN(C)S(=O)(=O)c1cc(-c2ccc3nccc(-c4cccc(S(N)(=O)=O)c4)c3c2)cnc1N [GSK1669921],100%,34%,76%,0%,27%,0%,6%,7%,9%,58%,,
O=C(Nc1cccc(-c2nn3ccccc3c2-c2ccnc(Nc3cccc(F)c3)n2)c1)c1c(F)ccc(F)c1Cl [GSK357952],39%,1%,1%,0%,22%,8%,0%,5%,79%,84%,,
COc1ccc(-c2coc3ccc(-c4nnc(SCc5ccc(OC)c(C(F)(F)F)c5)o4)cc23)cc1,0%,6%,14%,0%,0%,15%,0%,0%,12%,0%,,
c1ccc(-c2n[nH]cc2Nc2ccnc3ccccc23)nc1 [GW694077],100%,5%,0%,16%,0%,89%,0%,0%,7%,0%,,
c1ccc(Oc2ccc(Nc3ccnc4cc(-c5ccc(CNCCN6CCOCC6)o5)ccc34)cc2)nc1 [GW567145],23%,1%,2%,0%,0%,36%,0%,17%,2%,5%,,
O=C(Nc1n[nH]c2nc(-c3ccc(O)cc3)ccc12)C1CC1 [SB-710363],0%,19%,10%,0%,0%,0%,26%,17%,13%,0%,,
C[C@@H]1CC[C@@H](C(=O)Nc2ccccc2)CN1c1cc(-c2ccc3c(N)n[nH]c3c2)nc(N)n1 [GSK2286062],0%,0%,0%,2%,5%,13%,3%,3%,2%,6%,,
Cl.NC(=O)c1cccc(Nc2nccc(Nc3ccc(Oc4c(Cl)cccc4Cl)c(Cl)c3)n2)c1 [GW659009],21%,0%,0%,0%,0%,20%,0%,0%,88%,0%,,
CCc1ccc(-c2ccc3c(c2)-c2c(cnn2C)S(=O)(=O)N3C)cc1,0%,0%,0%,6%,16%,10%,0%,0%,19%,5%,,
COc1cc2c(cc1OCCN1CCNCC1)ncc1c3ccc(C#N)cc3[nH]c21,0%,0%,7%,9%,34%,38%,0%,52%,29%,35%,,
CCn1c(-c2nonc2N)nc2c(C#CC(C)(C)O)ncc(OCCCCN)c21.O=C(O)C(F)(F)F.O=C(O)C(F)(F)F [GSK507274],0%,,96%,0%,,2%,0%,5%,13%,1%,64%,94.1%
COC(=O)Nc1nc2cc(Oc3ccc(NC(=O)Nc4cc(C(F)(F)F)ccc4F)cn3)ccc2[nH]1.Cl.Cl [GW681170],13%,9%,22%,0%,0%,22%,16%,0%,90.3%,99.9%,,
Cl.Cl.NCC(NCc1ccc(-c2ccnc3[nH]ccc23)s1)c1ccccc1 (stereo not drawn) [GSK1321565],56%,97.1%,97.8%,0%,94.2%,86%,9%,0%,2%,49%,,
COc1cc(Nc2nccc(-c3c(-c4cccc(NC(=O)c5c(F)cccc5F)c4)nn4ncccc34)n2)cc(OC)c1OC [GSK327238],0%,24%,15%,22%,0%,0%,72%,17%,97.2%,99.7%,,
O=C(Nc1cccc(-c2nn3ncccc3c2-c2ccnc(Nc3ccccc3)n2)c1)c1c(F)cccc1F [GSK198271],47%,0%,0%,0%,11%,6%,27%,10%,94.1%,99.7%,,
C[C@@H](Oc1cc(-n2cnc3cc(-c4ccnc(NCCS(C)(=O)=O)c4)ccc32)sc1C(N)=O)c1ccccc1Cl [GSK907232],0%,10%,0%,0%,0%,60%,24%,14%,18%,51%,,
CN1CCN(Cc2cccc(-c3ccc4c(Nc5ccc(Oc6ccccc6)cc5)ccnc4c3)c2)CC1 [GW578342],0%,0%,0%,0%,6%,27%,0%,9%,0%,48%,,
Nc1ncnc2c1nc(-c1ccccc1)n2-c1ccccc1 [SKF-97293],22%,7%,0%,27%,3%,15%,8%,26%,0%,17%,,

SMILES,%Inh [1],"%Inh [2, 11]",%Inh [3],%Inh [4],"%Inh [5, 11]",%Inh [6],%Inh [7],%Inh [8],%Inh [9],%Inh [10],%Inh ([2]; 1 µM),%Inh ([5]; 1 µM)
O=C(Nc1ccccc1F)NC1CCN(c2ccnc(Nc3ccc(F)cc3)n2)CC1 [GSK1379800],0%,15%,0%,0%,7%,45%,0%,1%,16%,4%,,
c1ccc(-c2cnc3nccnn23)cc1 [AH20685],0%,14%,0%,0%,6%,6%,0%,0%,7%,0%,,
COc1cccc(C(=O)Nc2cccc(Oc3ccc4nc(NC(=O)C5CC5)cn4n3)c2)c1,15%,0%,21%,0%,2%,0%,9%,0%,96.8%,100%,,
CCS(=O)(=O)c1ccc(OC)c(Nc2nccc(-c3c(-c4cccc(NC(=O)c5c(F)cccc5F)c4)nn4ncccc34)n2)c1 [GSK326180],12%,6%,3%,0%,18%,20%,12%,7%,93.2%,20%,,
Oc1cc(Nc2ccnc3cc(I)ccc23)ccc1F [GW552771],40%,0%,0%,0%,0%,18%,25%,69%,49%,85%,,
Nc1ncc(-c2cccnc2)c2scc(-c3ccc4c(c3)CCN4C(=O)Cc3ccccc3)c12 [GSK683281],18%,12%,25%,5%,23%,0%,35%,18%,11%,21%,,
COc1cc(Nc2nccc(-c3c(-c4cccc(NC(=O)c5c(F)cccc5F)c4)nn4ccccc34)n2)cc(OC)c1OC [GSK323521],42%,31%,0%,15%,22%,1%,2%,3%,16%,29%,,
CC(=O)Nc1nc2cnc(Nc3cc(NC(=O)c4cccc(C5(C#N)CC5)c4Cl)ccc3C)nc2s1,0%,0%,0%,0%,19%,6%,20%,0%,99.2%,99.6%,,
Cc1ccc(F)c(C(=O)Nc2cccc(-c3nn4ccccc4c3-c3ccnc(Nc4cccc(F)c4)n3)c2)c1F [GSK361061],32%,18%,0%,0%,12%,15%,0%,17%,87%,96.3%,,
COc1cccc(NC(=O)NC2CCN(c3ccnc(Nc4cc(OC)c(OC)c(OC)c4)n3)C2)c1 (stereo not drawn) [GSK1379763],0%,0%,0%,6%,28%,26%,4%,0%,7%,16%,,
Cc1ccc(C(=O)Nc2ccc(Nc3ccnc4cc(-c5nccs5)ccc34)cc2O)cc1.Cl [GW494702],0%,0%,0%,0%,11%,46%,0%,0%,19%,59%,,
O=C(Nc1cccc(Oc2ccc3nc(NC(=O)C4CC4)cn3n2)c1)c1ccccc1C(F)(F)F,0%,0%,0%,8%,5%,5%,6%,0%,76%,99.9%,,
Cn1cc(-c2[nH]c3cc(NC(=O)[C@H](N)C4CCCCC4)cc4c3c2C=NNC4=O)cn1,0%,56%,96.2%,67%,89%,68%,3%,95.8%,0%,100%,,
COCCOCCOc1cc2ncc3c4ccc(C#N)cc4[nH]c3c2cc1OC,0%,0%,17%,41%,0%,19%,6%,67%,0%,45%,,
O=C(NC1CCN(c2ccnc(Nc3ccc(F)cc3)n2)C1)c1cc2ccccc2s1 (stereo not drawn) [GSK1379716],9%,7%,0%,0%,4%,45%,15%,10%,17%,10%,,
Nc1ncc(-c2ccc3nccc(-c4ccncc4)c3c2)cc1S(=O)(=O)N1CCOCC1 [GSK1627798],0%,0%,0%,14%,11%,3%,21%,0%,0%,0%,,
Cn1cc(-c2ccc3c(c2)CCN3C(=O)Cc2cccc(Cl)c2)c2c(N)ncnc21 [GSK2606590],9%,14%,0%,14%,21%,2%,4%,23%,1%,27%,,
Cn1cc(-c2ccc3c(c2)CCN3C(=O)Cc2cccc(F)c2)c2c(N)ncnc21 [GSK2603358],2%,0%,4%,1%,14%,44%,0%,8%,9%,47%,,
CCn1c(-c2nonc2N)nc2c(C#CC(C)(C)O)nc(OC[C@H](N)c3ccccc3)cc21 [GSK943949],22%,60%,92.6%,0%,92.1%,10%,7%,0%,11%,10%,,
COc1cccc(C2=C(Nc3ccc(Cl)c(C(=O)O)c3)C(=O)NC2=O)c1 [SB-390769],0%,0%,41%,9%,0%,31%,0%,100%,14%,11%,,
Cc1ccc(S(=O)(=O)Nc2ccc(Nc3nccc(Nc4cccc5[nH]ncc45)n3)cc2)cc1 [GSK581271],0%,0%,5%,0%,6%,53%,12%,6%,10%,8%,,
Cc1occc1-c1ncc(OC[C@@H](N)Cc2c[nH]c3ccccc23)cc1-c1ccc2[nH]nc(C)c2c1.O=C(O)C(F)(F)F [GSK682037],95.6%,57%,14%,0%,56%,11%,49%,11%,11%,84%,,

# Source: article PMC5540273 (PLoS ONE, 2017)
